Records with an inconclusive call do not appear. Entries that show only a call come without a potency. The source made the active and inactive calls. The call rests on the fitted dose curve; in most records, active means well fitted inhibition curve with a large enough effect; inconclusive means small, poorly fitted or top-dose-only effect; inactive means no such curve, though single readings can be large or run the other way.
target: N-terminal Xaa-Pro-Lys N-methyltransferase 1 (Homo sapiens) (UniProt Q9BV86); assay: qHTS Assay for Inhibitors of N-terminal methyltransferase 1 (NTMT1): MTaseGlo Confirmatory Screen, Round 2; settings: NTMT1 enzyme, MTase-Glo SAH luminescence; series mostly up to 57.4 µM
Sequence (Q9BV86 whole entry, looked up): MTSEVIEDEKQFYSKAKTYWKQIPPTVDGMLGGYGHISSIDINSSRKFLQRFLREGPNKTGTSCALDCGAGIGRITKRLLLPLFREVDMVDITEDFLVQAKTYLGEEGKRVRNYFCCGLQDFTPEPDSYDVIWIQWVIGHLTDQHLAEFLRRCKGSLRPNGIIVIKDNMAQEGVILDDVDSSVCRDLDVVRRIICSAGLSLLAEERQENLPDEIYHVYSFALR
Outline: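 Luminescent MTase-Glo readout of SAH formed in 30 min at RT by 125 nM NTMT1, 100 µM SAM and 1 µM SPKRIA substrate, after ~15 min compound preincubation. Percent inhibition versus no-enzyme and DMSO controls was Hill-fitted.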
Potency means the concentration at half of the fitted maximal effect.

Row | Compound | Potency
1 | CC(Cc1ccc(O)c(O)c1)C(C)Cc1ccc(O)c(O)c1 (stereo not drawn) | 35.5 µM (active)
2 | CCCc1cc(C)[nH]c(=O)c1CNC(=O)c1cc(-c2ccc(N3CCN(C(C)C)CC3)nc2)cc2c1cnn2C(C)C | inactive
3 | Cc1cc(C)c(/C=C2\C(=O)Nc3ccccc32)[nH]1 | inactive
4 | Cc1ccc(O)c(N=Nc2ccccc2)n1 | 14.1 µM (active)
5 | COc1ccc(/C=C2\COc3ccc(C)cc3C2=O)cc1O | inactive
6 | O=C1c2c(O)cc(O)cc2OC(c2ccc(O)c(O)c2)C1O (stereo not drawn) | inactive
7 | Cc1cc(C)c(CNC(=O)c2cc(-c3ccc(CN4CCOCC4)cc3)cc3c2cnn3C2CCCC2)c(=O)[nH]1 | inactive
8 | CN=c1nc(-c2ccccc2)n(-c2ccccc2)s1 | 1 µM (active)
9 | O=c1[nH]c(=S)[nH]c(-c2ccccc2)c1Cc1c(O)ccc2ccccc12 | inactive
10 | OCC1OC(n2cnc3c(NO)ncnc32)C(O)C1O (stereo not drawn) | inactive
11 | C[C@](Cc1ccc(O)c(O)c1)(NN)C(=O)O | inactive
12 | CC#C[C@]1(O)CC[C@H]2[C@@H]3CCC4=CC(=O)CCC4=C3[C@@H](c3ccc(N(C)C)cc3)C[C@@]21C | inactive
13 | COC(=O)[C@H]1[C@H]2C[C@H]3c4[nH]c5ccccc5c4CCN3C[C@H]2CC[C@@H]1O | inactive
14 | CSc1ccc(C(=O)c2[nH]c(=O)[nH]c2C)cc1 | inactive
15 | COc1cc2c(NC3CCN(CC4CCCCC4)CC3)nc(N3CCCCC3)nc2cc1OCCCN1CCCCC1 | inactive
16 | OC[C@H]1O[C@@H](n2cnc3cncnc32)[C@H](O)[C@@H]1O | 5.62 µM (active)
17 | c1ccc(CN2CCC3(CCCc4ccccc43)CC2)cc1 | inactive
18 | Brc1c(NC2=NCCN2)ccc2nccnc12 | inactive
19 | O=C(O)Cc1ccc(O)c(O)c1 | inactive

Row | Compound | Potency
20 | O=[N+]([O-])c1ccc(-c2nc(-c3ccc(F)cc3)c(-c3ccncc3)[nH]2)cc1 | inactive
21 | CN(C)[C@@H]1C(=O)C(C(N)=O)=C(O)[C@@]2(O)C(=O)C3=C(O)c4c(O)ccc(Cl)c4[C@@H](O)[C@H]3C[C@@H]12 | inactive
22 | OCCNc1ncnc2c1ncn2[C@@H]1O[C@@H](CO)[C@H](O)[C@@H]1O | inactive
23 | CCN1CCC[C@H]1CNC(=O)c1cc(S(N)(=O)=O)ccc1OC | inactive
24 | C=CCN1CCc2cc(O)c(O)cc2[C@H](c2ccccc2)C1 | inactive
25 | CN(C)CCCN1c2ccccc2Sc2ccc(C(F)(F)F)cc21 | inactive
26 | O=C1NC(=O)C(=Cc2ccc(-c3ccc(F)cc3O)o2)S1 | 35.5 µM (active)
27 | N#C/C(=C\c1ccc(O)c(O)c1)C(=O)NCCc1ccccc1 | inactive
28 | N#CC(C#N)=C(N)/C(C#N)=C/c1ccc(O)cc1 | inactive
29 | C=CCN1CCc2c(cc(O)c(O)c2Cl)C(c2ccccc2)C1 (stereo not drawn) | inactive
30 | OCCN1CCN(CCCN2c3ccccc3Sc3ccc(Cl)cc32)CC1 | inactive
31 | Cc1nn(-c2ccccc2)c(C)c1/C=N/N1CCN(Cc2ccccc2)CC1 | inactive
32 | O=c1cc(-c2ccccc2)oc2c(O)c(O)ccc12 | inactive
33 | O=C(Nc1ccc([N+](=O)[O-])cc1Cl)c1cc(Cl)ccc1O | inactive
34 | CC1=C(\C=C/C(C)=C/C=C\C(C)=C\C(=O)O)C(C)(C)CCC1 | inactive
35 | NCCc1ccc(O)c(O)c1 | inactive
36 | O=C1c2c(O)ccc(O)c2C(=O)c2c(NCCNCCO)ccc(NCCNCCO)c21 | 31.6 µM (active)
37 | N[C@@H](Cc1ccc(O)c(O)c1)C(=O)O | inactive
38 | O=C1Nc2ccc(I)cc2/C1=C/c1cc(Br)c(O)c(Br)c1 | 8.91 µM (active)

Source: PubChem BioAssay AID1347147 (National Center for Advancing Translational Sciences (NCATS), 2019)
